Experimental data reported in PubChem BioAssay (NCI).
This is part of a sample that, as a whole, favours compounds with a hit. Of some 79,000 tested, about 15% had one in any assay. Values without a mark were called inactive. Activity calls are given as the source filed them. Rule as the data show it: active = growth inhibition above about 70%; inactive = the rest.

Experiments:
[1] = NCI Yeast Anticancer Drug Screen. Data for the rad50 strain (AID 155);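 also: 0% = growth of vehicle-only cultures of the same strain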; conditions: S. cerevisiae rad50 strain growth inhibition, active compounds read high
In short: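 Yeast carrying a defined DNA repair defect were exposed to test compounds, and growth was compared with vehicle-treated controls to give percent inhibition.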

[2] = NCI Yeast Anticancer Drug Screen. Data for the mec2-1 strain (AID 157); conditions: S. cerevisiae mec2-1 strain, active compounds read high
In short: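 Mutant yeast (mec2-1) grown with compound; growth inhibition relative to vehicle control reported.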

[3] = NCI Yeast Anticancer Drug Screen. Data for the sgs1 mgt1 strain (AID 161);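 also: 0% = growth of cultures given vehicle only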; conditions: S. cerevisiae sgs1 mgt1 strain, active compounds read high
In short: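 Compounds are added to genetically altered yeast, and growth is compared with cultures given vehicle alone to give percent inhibition.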

[4] = NCI Yeast Anticancer Drug Screen. Data for the cln2 rad14 strain (AID 165);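 also: 0% = growth equal to vehicle treated cultures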; conditions: S. cerevisiae cln2 rad14 strain, active compounds read high
In short: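 Readout is yeast growth inhibition versus vehicle-treated controls, using a strain with cln2 and rad14 alterations exposed to compound.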

[5] = NCI Yeast Anticancer Drug Screen. Data for the bub3 strain (AID 167); conditions: S. cerevisiae bub3 mutant strain, active compounds read high
In short: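 Compounds were applied to a genetically altered yeast strain carrying a cell-cycle control defect. Growth inhibition was scored against vehicle-treated controls.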

[6] = NCI Yeast Anticancer Drug Screen. Data for the mlh1 rad18 strain (AID 175); conditions: S. cerevisiae mlh1 rad18 strain growth inhibition, active compounds read high
In short: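 Genetically defined yeast (DNA repair-deficient) exposed to compounds; growth inhibition determined relative to vehicle.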

[7] = at 5.0 µM (retest, dose inferred, filed as 0.5)
[8] = at 50.0 µM (retest, dose inferred, filed as 5.0)

SMILES	growth inhibition [1, 7]	growth inhibition [1, 8]	growth inhibition ([1]; at 50.0 µM)	growth inhibition [2, 7]	growth inhibition [2, 8]	growth inhibition ([2]; at 50.0 µM)	growth inhibition [3, 7]	growth inhibition [3, 8]	growth inhibition ([3]; at 50.0 µM)	growth inhibition [4, 7]	growth inhibition [4, 8]	growth inhibition ([4]; at 50.0 µM)	growth inhibition [5, 7]	growth inhibition [5, 8]	growth inhibition ([5]; at 50.0 µM)	growth inhibition [6, 7]	growth inhibition [6, 8]	growth inhibition ([6]; at 50.0 µM)
CCCCCCC(C)OC(=O)c1ccccc1C(=O)O (stereo unspecified)	7%	17%	11.5%	-11%	10%	0.2%	-6%	16%	17.9%	6%	31%	63.5%	-3%	9%	13.3%	-13%	12%	14.8%
Cc1ccc(C(=O)C(CCC#N)(CCC#N)CCC#N)cc1	-8%	-5%	-13.7%	-8%	-17%	-0.25%	-1%	-11%	8.85%	-15%	-3%	-6.25%	12%	15%	1.1%	4%	-6%	4.3%
CC1=C(C(=O)Nc2ccccc2)C(c2cc(Cl)cc(Cl)c2)C(C(=O)Nc2ccccc2)=C(C)N1	2%	2%	87% (active)	19%	19%	85.5% (active)	11%	11%	83% (active)	5%	5%	63.1%	-11%	-11%	63.4%	-4%	-4%	74.1% (active)
CCCCCCCCCCCCCC/C(=C/OCC[N+](C)(C)C)OC(C)=O (tested in a mixture with another compound)	99% (active)	99% (active)	99.7% (active)	99% (active)	100% (active)	99.8% (active)	94% (active)	100% (active)	99.8% (active)	99% (active)	99% (active)	99.3% (active)	99% (active)	99% (active)	99.7% (active)	98% (active)	100% (active)	99.7% (active)
CC(C)(C)OC(=O)N(CCCCNCc1ccc2ccccc2c1)CCCNCc1ccc2ccccc2c1	17%	99% (active)	91% (active)	19%	99% (active)	92.6% (active)	-7%	99% (active)	76.5% (active)	3%	98% (active)	89% (active)	18%	97% (active)	90.5% (active)	26%	99% (active)	91% (active)
CN(C)c1ccc(SC(=S)NCc2ccccc2)cc1	4%	92% (active)	97.5% (active)	-7%	92% (active)	98.2% (active)	-2%	82% (active)	96.3% (active)	-3%	28%	95.8% (active)	-8%	96% (active)	97% (active)	4%	90% (active)	94.4% (active)
COc1ccc(C2C3CCCC(C3=O)C(c3ccc(OC)cc3)N2N=O)cc1 (stereo unspecified)	0%	68%	84% (active)	11%	64%	86.9% (active)	-4%	77% (active)	59.5%	-6%	71% (active)	88.8% (active)	-2%	72% (active)	85.2% (active)	-3%	77% (active)	96.5% (active)
C1=C(CC2=C[P+](c3ccccc3)(c3ccccc3)C=C(c3ccccc3)O2)OC(c2ccccc2)=C[P+]1(c1ccccc1)c1ccccc1	17%	96% (active)	87.4% (active)	8%	98% (active)	88% (active)	35%	98% (active)	86.2% (active)	25%	98% (active)	85.4% (active)	32%	98% (active)	90.5% (active)	6%	95% (active)	90.8% (active)
CCOC(=O)c1cc(NC(=O)c2cc(NC(=O)c3cc(NC(=O)c4c(-c5ccccc5)noc4C)cn3C)cn2C)cn1C	3%	56%	50.3%	-3%	54%	56.8%	2%	86% (active)	59.1%	-5%	29%	14.8%	-4%	46%	36.1%	0%	67%	51.3%
CC(C)=CCc1c2c(c3occ(-c4ccc(O)c(O)c4)c(=O)c3c1O)C=CC(C)(C)O2	16%	90% (active)	90.8% (active)	29%	95% (active)	94.1% (active)	9%	93% (active)	94.8% (active)	-25%	76% (active)	91.5% (active)	-7%	94% (active)	89% (active)	-2%	90% (active)	90.8% (active)
COC1/C=C\OC2(C)Oc3c(C)c(O)c4c(O)c(c5[nH]c(-c6ccccc6)nc5c4c3C2=O)NC(=O)/C(C)=C\C=C\C(C)C(O)C(C)C(O)C(C)C(OC(C)=O)C1C (stereo unspecified)	29%	84% (active)	88.5% (active)	30%	94% (active)	91.1% (active)	20%	88% (active)	91.7% (active)	44%	91% (active)	88.6% (active)	14%	89% (active)	88.6% (active)	19%	94% (active)	90% (active)
Cc1cccc2c(=O)c3ccccc3oc12	5%	42%	47.5%	2%	11%	17.2%	-1%	18%	15.4%	12%	-1%	-63.5%	9%	19%	14.5%	9%	11%	3.5%
C1CCC(CCCCc2nn[nH]n2)CC1	0%	98% (active)	99.1% (active)	-30%	97% (active)	99.3% (active)	-1%	96% (active)	99% (active)	0%	99% (active)	98.3% (active)	-6%	97% (active)	99.3% (active)	-7%	97% (active)	99% (active)
S=c1nc(C(c2ccccc2)c2ccccc2)[nH][nH]1	-2%	1%	29.1%	-1%	7%	1.7%	10%	13%	40.4%	0%	-2%	28.1%	1%	27%	11.6%	-3%	3%	65.5%
O=C(OCCCC(C(=O)c1ccccc1)=P(c1ccccc1)(c1ccccc1)c1ccccc1)c1ccccc1	35%	99% (active)	84.8% (active)	36%	99% (active)	36.8%	33%	99% (active)	61.5%	6%	98% (active)	9.75%	14%	99% (active)	23.4%	50%	99% (active)	54.8%
CCOC(=O)C1(C#N)C(c2ccccc2)C1(C#N)C#N (stereo unspecified)	18%	85% (active)	97.9% (active)	29%	96% (active)	99.3% (active)	31%	34%	98.5% (active)	9%	76% (active)	97.8% (active)	14%	92% (active)	97.4% (active)	42%	98% (active)	98.8% (active)
O=S(=O)(c1cc(Br)ccc1O)c1cc(Br)ccc1O	94% (active)	99% (active)	99.8% (active)	99% (active)	100% (active)	99.8% (active)	89% (active)	99% (active)	99.8% (active)	99% (active)	100% (active)	99.5% (active)	99% (active)	100% (active)	99.7% (active)	98% (active)	99% (active)	99.5% (active)
